USP1 inh: inhibitors of human USP1/UAF1 deubiquitinase. recombinant USP1/UAF1, Ub-Rhodamine cleavage fluorescence. Potency, µM (highest dose often 57.1 µM), for inactives: at the highest dose activity change, negative = inhibition, usual class: inhibitors. O94782. 390,000 tested, 0.23% active. AID 743255; note: potency is the fitted concentration of half-maximal effect; nearly all actives have a fitted effect of over 60% in size
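In this screen, compounds sit with the deubiquitinase complex (1nM) for 15 min at room temperature before Ub-Rho is added at 150nM final. Fluorescence rise is then followed for 6 reads every 60 seconds.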
Tau FP inhib: inhibitors of human tau fibril formation. K18 P301L tau heparin fibrillization, Alexa594 FP, 6 h. 280,000 tested, 0.39% active. Potency, µM (titrated, usually from 57.7 µM), for the others: at the highest dose activity, negative = inhibition, hits mostly inhibitors. P10636; note: potency is the fitted concentration of half-maximal effect; nearly all actives have a fitted effect of over 55% in size
Target sequence (P10636 561-689 P618L limits assumed): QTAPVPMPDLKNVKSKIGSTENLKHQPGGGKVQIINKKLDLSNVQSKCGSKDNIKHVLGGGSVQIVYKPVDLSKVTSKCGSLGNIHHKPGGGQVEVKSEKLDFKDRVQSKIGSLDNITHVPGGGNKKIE
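Steps: dispense K18 P301L tau (15 uM plus 0.24 uM Alexa 594 tracer, final) in pH 7 sodium acetate; add compound; add heparin (20 uM final); incubate 6 hr, 37 C; add ThT (30 uM final); after 1 hr ambient, read FP.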
Tau fluor cs: counter-screen for tau fibril formation inhibitors | tau K18 P301L Alexa594 fluorescence, heparin fibrillization | Potency, µM (doses to about 57.7 µM), for inactives: top-dose activity change, negative = decrease | 280,000 tested, 0.93% active; note: potency is the fitted concentration of half-maximal effect; nearly all actives have a fitted effect of over 55% in size
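Human tau K18 P301L (15 uM unlabeled, 0.24 uM Alexa 594-labeled) in 100 mM sodium acetate pH 7 with 20 uM heparin, 6 hr at 37 C. ThT 30 uM added, 1 hr ambient; Alexa 594 FP and total fluorescence read at 555/632 nm.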
Coupling enz: coupling enzyme interference in Giardia aldolase counter-screen. AID 2472. coupling enzyme system counterscreen, AmpLite Red fluorescence. activity change, negative = inhibition, % at 58.2 µM, hits read low. 290,000 tested, 0.67% active; in the data active = activity change below about -30%
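Activity here indicates interference with the coupling reaction, not aldolase inhibition. Compounds at 57.5 uM final met coupling enzymes for 10 min at RT; substrate and AmpLite Red detection followed, with a 525/598 nm fluorescence read after 20 min.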
Tau fibril ThT: blocks human tau fibril formation measured by thioflavin T | P10636 | recombinant tau K18 P301L (four-repeat tau fragment), heparin-induced fibrillization, ThT fluorescence | Potency, µM (series often up to 57.4 µM), for the others: at the top dose activity, negative = inhibition, usual class: inhibitors | 270,000 tested, 2.1% active; note: potency is the fitted concentration of half-maximal effect; nearly all actives have a fitted effect of over 55% in size
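Heparin-induced fibrillization of the P301L-mutant K18 repeat-domain fragment of human tau was followed by ThT binding in quantitative high-throughput format.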
Numbers without * were called inactive; ? = inconclusive; / = not tested or not shown; [ ] = dose if it differs, or a comment. Hits are enriched below; roughly 2.3% of the tested compounds scored in any of these assays. Unless noted, calls come from the whole dose curve; as a rule, active = well fitted curve in the direction sought with a large enough effect; inconclusive = small, poorly fitted or top-dose-only effect, or another doubt; inactive = no such curve, though single readings can be large; an effect the other way counts as inactive or inconclusive. % is set by controls: 0 for no effect and ±100 for the full control effect.

SMILES	USP1 inh	Tau FP inhib	Tau fluor cs	Coupling enz	Tau fibril ThT
CC(=O)c1ccc(NC(=O)CSc2nnc(-c3ccco3)c(-c3ccco3)n2)cc1	?	8.9µM*	?	-13	4µM*
O=C(O)CC1S/C(=N/N=C/C=C/c2ccccc2[N+](=O)[O-])NC1=O (stereo not drawn)	-11%	4%	-6%	-1	-15%
COC(=O)[C@H]1[C@H]2C[C@@H]3c4[nH]c5cc(OC)ccc5c4CCN3C[C@H]2C[C@@H](OC(=O)c2ccc(N)cc2)[C@@H]1OC	-12%	-4%	?	2	14µM*
CC(C)(C)Nc1nc(C#N)nc(Nc2ccccc2)n1	/	/	/	1	/
CC(=O)c1ccc(N2CCN(C(=O)c3cc(S(=O)(=O)N4CCCCCC4)cn3C)CC2)cc1	-21%	1%	-6%	/	-4%
CCc1ccc2c(c1)c1nc(C)sc1n2CC	-19%	?	-26%	-21	25µM*
O=C(Oc1cccccc1=O)c1ccccc1	-18%	4%	-8%	2	?
CCC(/C=C1\Sc2ccc(OC)cc2N1CC)=C\c1sc2ccc(OC)cc2[n+]1CCCS(=O)(=O)[O-]	-17%	?	0.79µM*[fluorescent]	0	3.5µM*
O=c1[nH]c(SCc2ccc(Br)cc2)nc2c1CCCC2	-21%	-12%	-6%	/	4%
Cc1cc(O)c(Sc2ncn[nH]2)cc1NS(=O)(=O)c1ccc(Cl)cc1	-20%	/	/	/	/
COc1cc(C(CC(=O)NCc2ccc(F)cc2)N2Cc3ccccc3C2=O)cc(OC)c1OC (stereo not drawn)	-18%	2%	-3%	/	2%
O=[N+]([O-])c1ccccc1-c1cc(-c2cc(Cl)ccc2O)n[nH]1	-20%	?	14µM*[quencher]	0	?
CC(C)(C)N=C1SCC(C)(/C=N/O)S1 (stereo not drawn)	-9%	?	-25%	1	25µM*
CCOC(=O)C1(Cc2cccc(OC)c2)CCN(C2CCOCC2)CC1	-10%	-18%	-82%	0	13µM*
O=C1c2ccccc2C(=O)N1CCCc1c[nH]c2ccc(Cl)cc12	-15%	-14%	11µM*[quencher]	1	-18%
Cc1ccc(CNC(=O)c2nnc(Cc3cccc(F)c3)o2)cc1	-14%	-11%	-26%	/	-17%
CCN(CC)S(=O)(=O)c1ccc(/C=C/C(=O)O)cc1	-20%	2%	0%	10	2%
COc1ccc(OC)c(/C=N/NC(=O)c2cc3c(OC)cc(OC)cc3[nH]2)c1	-15%	?	8.9µM*[quencher]	4	5µM*
COC(=O)C1=C[C@@H](C(=O)OC)C2C3=C(C(=O)[C@@]2(C)NC(=O)c2ccccc2)[C@H](C)n2c(=O)n(C)c(=O)n2[C@@H]3C1 (stereo partly drawn)	/	/	/	3	/
O=C1Nc2ccc(F)cc2C12Nc1ccccc1-c1nnc(SCc3ccccc3F)nc1O2 (stereo not drawn)	?	?	?	-10	25µM*
CCCCOc1ccc2c(c1)C(=O)c1cc(O)ccc1-2	-8%	?	14µM*[quencher]	3	11µM*
Cc1ccc(CNC(=O)c2ccc3nc(SCc4ccc(F)cc4)[nH]c3c2)cc1	-21%	22µM*	?	/	3%
Cn1cccc1/C=C1\SC(=S)N(NC(=O)c2cccc(Cl)c2)C1=O	?	-1%	?	6	4µM*
Cn1c(=O)c(CCc2ccccc2)nc2cnc(OCc3ccccc3)nc21	/	/	/	3	/
COc1ccc(N=Nc2ccc(N)nc2N)cc1	-15%	?	?	-3	2.5µM*
CCOC(=O)c1c(S(=O)(=O)N2CCC(C(=O)Nc3cccc(C)n3)CC2)c(C)n(C)c1C	-12%	-2%	2%	/	7%
Fc1ccc(-n2ncc3c(Nc4cccc(Cl)c4)ncnc32)cc1	?	10µM*	?	/	?
CCCCC[C@H](O)/C=C/C1=C(C/C=C\CCCC(=O)O)C(=O)CC1	/	6%	4%	1	4%
Nc1ccc(N=Nc2ccc(O)cc2)c(N)n1	-20%	/	/	/	/
O=C(O)CCN1C(=O)/C(=C\c2cccc(OCC(=O)Nc3ccc(Cl)cc3)c2)SC1=S	-1%	-4%	-16%	13	13µM*

Bioassay records (PubChem)
